Results from PubChem BioAssay AID1851 (National Center for Advancing Translational Sciences (NCATS), 2009).
Out of some 16,000 compounds screened, about 5,800 (36%) were called active. Inconclusive results (about 23%) are left out. The list shows a part of the results. Unmarked numbers belong to inactive results. The call rests on the fitted dose curve; in most records, active means well fitted curve in the direction sought with a large enough effect; inconclusive means small, poorly fitted or top-dose-only effect, or effect the other way; inactive means no such curve, though single readings can be large or run the other way.
On the % scale 0 is the no-effect control and ±100 the full control effect.

These molecules were tested against Cytochrome P450 2C19 (Homo sapiens) (UniProt P33261) (assay: Cytochrome panel assay with activity outcomes). Conditions: recombinant CYP, pro-luciferin dealkylation, luminescence, p450-cyp2c19; series mostly up to 57.1 µM; activity, negative = inhibition: at the top concentration.
Cytochrome P450 2C19 (Homo sapiens), sequence (P33261 whole entry, looked up): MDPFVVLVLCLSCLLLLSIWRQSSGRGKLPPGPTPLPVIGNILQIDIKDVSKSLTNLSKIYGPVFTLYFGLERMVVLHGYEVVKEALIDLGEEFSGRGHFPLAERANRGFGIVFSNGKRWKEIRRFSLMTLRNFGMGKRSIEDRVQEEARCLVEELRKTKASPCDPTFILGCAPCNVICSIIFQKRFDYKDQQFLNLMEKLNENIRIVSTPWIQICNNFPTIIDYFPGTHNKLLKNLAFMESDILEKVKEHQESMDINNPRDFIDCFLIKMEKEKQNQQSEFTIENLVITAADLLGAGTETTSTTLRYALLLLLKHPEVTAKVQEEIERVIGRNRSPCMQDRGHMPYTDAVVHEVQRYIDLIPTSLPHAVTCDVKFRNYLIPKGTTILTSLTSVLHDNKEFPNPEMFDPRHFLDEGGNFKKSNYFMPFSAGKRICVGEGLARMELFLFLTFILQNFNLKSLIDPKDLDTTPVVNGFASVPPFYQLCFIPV
COc1ccc(/C=C(\C#N)C(=O)NCC2CCCO2)cc1OC (stereo unspecified) was tested, and the “activity, negative = inhibition” value was 3.24%.
In the case of O=C1CCCC=C1[C@@H](O)COCc1ccccc1, the activity, negative = inhibition is reported as -32.2% [at 11.4 µM].
In the case of O=c1cc(CN2CCN(c3ccc(F)cc3)CC2)c2cc3c(cc2o1)CCCC3, the “activity, negative = inhibition” value is reported as -27.2%.
CCc1ccc(OCC(=O)NC(=S)Nc2ccc(F)cc2)c(Br)c1 was tested, and the AC50 was 8.91 µM (active).
C=CCNC(=O)c1ccc(Cn2c(=S)[nH]c3cc4c(cc3c2=O)OCO4)cc1 was tested, and the AC50 was “inactive”.
With CCC(C(=O)N1CCOCC1)n1c(C(=O)OC)cc2occc21 (stereo unspecified) the AC50 was 5.01 µM (active).
With COc1ncc2nc(-c3ccc(Cl)cc3)c(=O)n(-c3ccccc3)c2n1 the “activity, negative = inhibition” value was -31.9%.
COc1cccc(-c2cc(C(=O)N/N=C/c3ccc(OC)c(COC(C)=O)c3)c3ccccc3n2)c1 was tested, and the AC50 was 2.51 µM (active).
For COC(=O)c1cc(Br)c(=O)n(CCc2ccc(O)cc2)c1, the AC50 was 3.55 µM (active).
CC[C@H](NC(=O)c1c(C)c(-c2ccccc2)nc2ccccc12)c1ccccc1 was tested, and the AC50 was “inactive”.
With CCCC[C@@H]1C[C@H]1C(NC(=O)c1ccccc1)c1ccc(-c2ccccc2)cc1 (stereo partly specified) the AC50 was “inactive”.
For O=C(CCC(=O)OCc1ccc(C(=O)Oc2ccccc2)cc1)Nc1cccc2ccccc12, the AC50 was 11.2 µM (active).
With CCOc1ccc(/C(O)=C2/C(=O)C(=O)N(CCOCCO)C2c2cccnc2)cc1 (stereo unspecified) the “activity, negative = inhibition” value was -4.48%.
With CC[n+]1c(/C=C/Nc2ccccc2)oc2ccccc21 the “activity, negative = inhibition” value was -22%.
For CC(C)N(CCNC(=O)C1CCC(=O)N1Cc1ccc(F)cc1)Cc1ccccc1 (stereo unspecified), the AC50 was 2.82 µM (active).
With O=S1(=O)C=C(N2CCOCC2)c2ccccc21 the “activity, negative = inhibition” value was -30.9%.
For FC(F)(F)c1nc2nc(Cl)c(Cl)nc2n1CCCN1CCOCC1, the activity, negative = inhibition was -10.6% [at 11.4 µM].
For CCOC(=O)c1ccc(-c2ccc(CO)o2)cc1, the AC50 was 28.2 µM (active).
CCN(c1ccccc1)S(=O)(=O)c1ccc(NC(=S)NC(=O)c2cccs2)cc1 was tested, and the AC50 was 3.98 µM (active).
For NCc1ccc(S(N)(=O)=O)cc1, the activity, negative = inhibition was 9.32% [at 25.6 µM].
In the case of Nc1nc(NCc2ccccc2)nc(Nc2cccc(F)c2)c1[N+](=O)[O-], the “activity, negative = inhibition” value is reported as -3.88%.
CC(=O)c1[nH]c(C)c(C(C)=O)c1C was tested, and the “activity, negative = inhibition” value was -10.7%.
For O=C(CCCN1C(=O)c2cccc3cccc(c23)C1=O)N1CCc2ccccc2C1, the AC50 was 3.98 µM (active).
In the case of CN(C)Cc1ccccc1-c1cc(-n2ccnc2)ncn1, the AC50 is reported as 25.1 µM (active).
COCC(=O)N1CCC2(CCCN(Cc3ccccc3OC)C2)CC1 was tested, and the “activity, negative = inhibition” value was 20.3%.
With NC(N)=Nc1nc2ccc([N+](=O)[O-])cc2[nH]1 the activity, negative = inhibition was -5.76% [at 11.4 µM].
With CC(=O)N[C@@H](c1ccccc1)[C@]1(C)C[C@H]1[C@@H](C)C(=O)Nc1ccc2ccccc2c1 the AC50 was 0.398 µM (active).
With CCOC(=O)c1nnn(-c2nc(OC)nc(N3CCCCC3)n2)c1-c1ccccc1 the AC50 was 7.94 µM (active).
CCCCOC(=O)c1ccc(NC(=S)NC(=O)c2c(Cl)cnn2C)cc1 was tested, and the AC50 was 15.8 µM (active).
With CC1=NNC(=O)C1CCC(=O)N/N=C\c1ccccc1[N+](=O)[O-] (stereo unspecified) the AC50 was “inactive”.
COC(=O)N1CCC2(CC1)CN(c1ccccn1)C2 was tested, and the “activity, negative = inhibition” value was -43.9%.
In the case of O=C(c1cc(C(F)(F)F)cc(C(F)(F)F)c1)N1CCC[C@@]2(CCN(c3ccccn3)C2)C1, the “activity, negative = inhibition” value is reported as -29.6%.
CCOC(=O)N1CCN(C(=O)CNS(=O)(=O)c2cccs2)CC1 was tested, and the AC50 was 8.91 µM (active).
COC(=O)N1CCC2(CC1)CN(C(=O)Nc1cccc(C#N)c1)C2 was tested, and the AC50 was “inactive”.
In the case of CCC(Sc1nc2cc3c(cc2c(=O)n1Cc1ccco1)OCO3)C(=O)Nc1ccccc1OC (stereo unspecified), the AC50 is reported as 2.51 µM (active).
For Nc1nc2c(c(=O)[nH]1)CN(CCCN1CCOCC1)CN2, the activity, negative = inhibition was 24.4% [at 11.4 µM].
In the case of C/C(=C\c1ccc(Cl)cc1)C(C)(C)C(=O)O, the activity, negative = inhibition is reported as -25.9% [at 11.4 µM].
CCNc1ncc2nc(C)c(=O)n(Cc3cccc(OC)c3)c2n1 was tested, and the AC50 was 10 µM (active).
COc1cccc(-c2cncnc2NCc2ccccc2OC)c1 was tested, and the AC50 was 2 µM (active).
In the case of O=C(Nc1cccc(F)c1)/C(=C\c1ccco1)NC(=O)c1cccs1, the AC50 is reported as 14.1 µM (active).
With Cc1cc(NC(=O)c2c(F)cccc2F)n(-c2nc3ccccc3[nH]2)n1 the AC50 was 11.2 µM (active).
For Cc1cc2[nH]c(=O)c3ccccc3n2n1, the “activity, negative = inhibition” value was -22.9%.
With COc1ccc(-n2cnc3sc(-c4ccccc4)cc3c2=O)cc1 the AC50 was 14.1 µM (active).
Cc1cc(Cl)ccc1Oc1ncnc2oc(-c3ccccc3)cc12 was tested, and the AC50 was 1.12 µM (active).
In the case of O=C1c2ccccc2S(=O)(=O)N1CCCCN1CCN(c2ncccn2)CC1, the AC50 is reported as 0.631 µM (active).
In the case of CN(Cc1n[nH]c(=S)n1C)S(=O)(=O)c1ccccc1, the “activity, negative = inhibition” value is reported as -24.8%.
